Binding signal data for one sequence are collected here from PMC7862700, “An all-to-all approach to the identification of sequence-specific readers for epigenetic DNA modifications on cytosine”.

Holding throughout (assay): DAPPL (digital affinity profiling via proximity ligation, sequencing); 10 mM Tris-HCl pH 7.5, 50 mM NaCl, 1 mM DTT, 4% glycerol, room temperature, 30 min; GST-TFs on glutathione beads, 16-mer random dsDNA library, 0.1% formaldehyde crosslink after washing; high values mean tight binding
One assay addresses T1, FLI1 (Homo sapiens, UniProt Q01543 1-452).
T1 sequence: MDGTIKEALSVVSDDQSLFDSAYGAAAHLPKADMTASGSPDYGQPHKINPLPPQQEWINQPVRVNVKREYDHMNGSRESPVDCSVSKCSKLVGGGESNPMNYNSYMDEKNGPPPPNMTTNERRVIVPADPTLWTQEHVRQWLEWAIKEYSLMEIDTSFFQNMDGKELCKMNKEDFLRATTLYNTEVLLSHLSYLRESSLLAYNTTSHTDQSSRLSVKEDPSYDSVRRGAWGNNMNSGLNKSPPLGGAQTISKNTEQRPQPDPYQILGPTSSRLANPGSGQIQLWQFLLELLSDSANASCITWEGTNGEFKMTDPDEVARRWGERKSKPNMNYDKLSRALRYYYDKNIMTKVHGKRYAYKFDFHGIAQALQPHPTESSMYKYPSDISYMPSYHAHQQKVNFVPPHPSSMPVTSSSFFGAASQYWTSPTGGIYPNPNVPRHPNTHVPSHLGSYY
The following applies: protein: recombinant; tags: N-terminal GST; dsDNA, one strand shown. In a few lines: (§1)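 Sequencing on an Illumina NextSeq500 followed washing, crosslinking with 0.1% formaldehyde, proximity ligation (BsaI/T4 ligase, 1 h, 37 °C) and PCR amplification of pools that had been incubated for 30 min at room temperature with 200 nmole of a random double-stranded 16-mer DNA library in Tris/NaCl/DTT/glycerol buffer. Each pool held DNA-barcoded human transcription factors, expressed in yeast as GST fusions and captured on glutathione beads, plus a tag-only sample. Binding signal is a hexamer's read frequency for a factor divided by its frequency in the tag-only sample.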

The next assay addresses T2, ELK1 (Homo sapiens, UniProt P19419 1-428).
T2 sequence: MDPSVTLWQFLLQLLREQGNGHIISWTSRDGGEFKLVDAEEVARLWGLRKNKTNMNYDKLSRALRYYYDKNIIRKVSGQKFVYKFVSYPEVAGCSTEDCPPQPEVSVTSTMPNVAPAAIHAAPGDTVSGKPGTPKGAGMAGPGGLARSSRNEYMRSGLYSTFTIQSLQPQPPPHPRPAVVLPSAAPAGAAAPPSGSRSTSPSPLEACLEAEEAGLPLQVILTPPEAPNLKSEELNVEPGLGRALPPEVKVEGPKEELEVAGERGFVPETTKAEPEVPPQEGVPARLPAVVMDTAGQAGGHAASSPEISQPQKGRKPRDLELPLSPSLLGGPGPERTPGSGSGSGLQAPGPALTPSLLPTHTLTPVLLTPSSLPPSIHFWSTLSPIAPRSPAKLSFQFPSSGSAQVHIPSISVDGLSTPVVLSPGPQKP
Conditions: protein: recombinant; tags: N-terminal GST; dsDNA, one strand shown. In a few lines:
as §1

The target of another assay is T3, GABPA (Homo sapiens, UniProt Q06546 1-454).
T3 sequence: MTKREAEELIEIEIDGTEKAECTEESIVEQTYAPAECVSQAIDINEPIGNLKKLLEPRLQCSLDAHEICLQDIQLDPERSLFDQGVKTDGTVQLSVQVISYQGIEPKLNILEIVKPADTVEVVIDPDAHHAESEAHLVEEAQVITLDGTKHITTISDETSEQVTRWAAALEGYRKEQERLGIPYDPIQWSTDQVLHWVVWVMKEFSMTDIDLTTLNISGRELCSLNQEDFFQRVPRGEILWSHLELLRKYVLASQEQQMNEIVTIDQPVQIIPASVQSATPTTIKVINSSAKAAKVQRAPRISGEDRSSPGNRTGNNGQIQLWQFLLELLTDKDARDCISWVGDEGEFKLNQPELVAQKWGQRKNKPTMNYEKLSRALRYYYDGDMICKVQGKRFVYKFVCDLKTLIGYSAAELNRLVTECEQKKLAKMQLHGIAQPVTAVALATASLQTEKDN
The following applies: protein: recombinant; tags: N-terminal GST; dsDNA, one strand shown. In a few lines:
as §1

In the next assay the target is T4, ERG (Homo sapiens, UniProt P11308 1-479).
T4 sequence: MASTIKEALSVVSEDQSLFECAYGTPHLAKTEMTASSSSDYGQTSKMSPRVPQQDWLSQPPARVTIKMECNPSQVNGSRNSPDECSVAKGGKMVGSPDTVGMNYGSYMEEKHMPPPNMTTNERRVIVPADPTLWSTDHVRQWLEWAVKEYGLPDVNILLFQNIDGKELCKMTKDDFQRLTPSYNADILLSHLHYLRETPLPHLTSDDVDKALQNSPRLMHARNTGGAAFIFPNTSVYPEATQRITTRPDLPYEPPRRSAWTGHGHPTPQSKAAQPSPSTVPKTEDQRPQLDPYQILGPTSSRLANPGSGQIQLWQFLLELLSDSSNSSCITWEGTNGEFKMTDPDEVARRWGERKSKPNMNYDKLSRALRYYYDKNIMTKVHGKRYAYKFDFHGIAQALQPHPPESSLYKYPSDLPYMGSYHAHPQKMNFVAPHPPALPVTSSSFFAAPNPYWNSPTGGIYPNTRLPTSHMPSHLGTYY
Conditions: protein: recombinant; tags: N-terminal GST; dsDNA, one strand shown. In a few lines:
as §1

The next assay has as its target ELF1 (Homo sapiens, UniProt P32519 1-619). The following applies: protein: recombinant; tags: N-terminal GST; dsDNA, one strand shown. In a few lines: as §1
In the next assay the target is T5, EHF (Homo sapiens, UniProt Q9NZC4 1-300).
T5 sequence: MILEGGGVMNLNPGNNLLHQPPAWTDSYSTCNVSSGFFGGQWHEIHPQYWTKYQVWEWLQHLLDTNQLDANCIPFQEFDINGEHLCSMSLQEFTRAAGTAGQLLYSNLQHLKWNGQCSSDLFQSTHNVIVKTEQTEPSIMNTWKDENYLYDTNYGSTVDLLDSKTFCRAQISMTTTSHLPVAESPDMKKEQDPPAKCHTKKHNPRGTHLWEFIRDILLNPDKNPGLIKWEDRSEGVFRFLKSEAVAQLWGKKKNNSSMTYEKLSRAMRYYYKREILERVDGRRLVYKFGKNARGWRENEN
Conditions: protein: recombinant; tags: N-terminal GST; dsDNA, one strand shown. In a few lines: as §1

A further assay has as its target SPI1 (Homo sapiens, UniProt P17947 1-270). The following applies: protein: recombinant; tags: N-terminal GST; dsDNA, one strand shown. In a few lines:
as §1

For a further assay, the target named is SPIB (Homo sapiens, UniProt Q01892 1-262). The following applies: protein: recombinant; tags: N-terminal GST; dsDNA, one strand shown. In a few lines: as §1
The next assay deals with T6, ELK3 (Homo sapiens, UniProt P41970 1-407).
T6 sequence: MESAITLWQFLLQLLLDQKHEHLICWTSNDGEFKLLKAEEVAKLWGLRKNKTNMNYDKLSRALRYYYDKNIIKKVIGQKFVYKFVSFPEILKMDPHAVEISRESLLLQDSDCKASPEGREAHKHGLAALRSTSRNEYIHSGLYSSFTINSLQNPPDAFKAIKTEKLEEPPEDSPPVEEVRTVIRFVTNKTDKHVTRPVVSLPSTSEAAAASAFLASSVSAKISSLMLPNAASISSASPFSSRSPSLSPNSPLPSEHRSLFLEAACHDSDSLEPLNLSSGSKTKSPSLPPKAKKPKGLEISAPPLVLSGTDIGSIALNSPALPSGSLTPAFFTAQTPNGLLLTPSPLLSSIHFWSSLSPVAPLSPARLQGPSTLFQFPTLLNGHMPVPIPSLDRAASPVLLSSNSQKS
Conditions: protein: recombinant; tags: N-terminal GST; dsDNA, one strand shown. In a few lines: as §1

The target in the next assay is T7, FEV (Homo sapiens, UniProt Q99581 1-238).
T7 sequence: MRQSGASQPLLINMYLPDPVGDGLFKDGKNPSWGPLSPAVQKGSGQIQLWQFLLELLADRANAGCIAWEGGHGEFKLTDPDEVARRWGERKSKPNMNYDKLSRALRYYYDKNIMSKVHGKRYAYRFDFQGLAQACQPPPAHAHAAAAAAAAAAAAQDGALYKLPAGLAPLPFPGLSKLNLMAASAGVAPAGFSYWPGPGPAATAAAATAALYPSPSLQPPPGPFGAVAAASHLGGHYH
The following applies: protein: recombinant; tags: N-terminal GST; dsDNA, one strand shown. In a few lines: as §1

The target of a further assay is ETV5 (Homo sapiens, UniProt P41161 1-510). The following applies: protein: recombinant; tags: N-terminal GST; dsDNA, one strand shown. In a few lines: as §1
Another assay deals with HSF1 (Homo sapiens, UniProt Q00613 1-529). The following applies: protein: recombinant; tags: N-terminal GST; chain copies: 3; dsDNA, one strand shown. In a few lines: as §1
For the next assay, the target named is T8, SPIC (Homo sapiens, UniProt Q8N5J4 1-248).
T8 sequence: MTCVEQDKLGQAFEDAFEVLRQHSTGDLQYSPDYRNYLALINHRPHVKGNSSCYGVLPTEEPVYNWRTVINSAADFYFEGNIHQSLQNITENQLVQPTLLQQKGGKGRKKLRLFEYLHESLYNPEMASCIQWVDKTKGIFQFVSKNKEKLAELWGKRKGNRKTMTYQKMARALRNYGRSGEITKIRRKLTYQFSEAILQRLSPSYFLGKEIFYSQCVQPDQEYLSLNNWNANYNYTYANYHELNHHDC
Conditions: protein: recombinant; tags: N-terminal GST; dsDNA, one strand shown. In a few lines:
as §1

For the next assay, the target named is ELF4 (Homo sapiens, UniProt Q99607 1-663). Conditions: protein: recombinant; tags: N-terminal GST; dsDNA, one strand shown. In a few lines: as §1
In a further assay the target is T9, ELK4 (Homo sapiens, UniProt P28324-2 1-405).
T9 sequence: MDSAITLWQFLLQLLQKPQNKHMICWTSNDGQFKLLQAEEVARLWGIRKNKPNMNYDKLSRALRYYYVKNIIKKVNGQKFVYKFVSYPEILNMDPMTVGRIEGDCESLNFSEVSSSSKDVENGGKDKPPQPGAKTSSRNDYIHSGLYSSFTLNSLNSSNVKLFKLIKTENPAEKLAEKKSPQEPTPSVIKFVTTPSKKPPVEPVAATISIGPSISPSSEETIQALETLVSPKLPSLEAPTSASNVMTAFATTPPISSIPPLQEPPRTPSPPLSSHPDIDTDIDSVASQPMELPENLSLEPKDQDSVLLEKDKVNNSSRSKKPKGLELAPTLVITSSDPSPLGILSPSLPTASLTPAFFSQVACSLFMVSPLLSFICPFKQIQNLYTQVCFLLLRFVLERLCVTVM
Conditions: protein: recombinant; tags: N-terminal GST; dsDNA, one strand shown. In a few lines:
as §1

Another assay addresses T10, ETV2 (Homo sapiens, UniProt O00321 1-342).
T10 sequence: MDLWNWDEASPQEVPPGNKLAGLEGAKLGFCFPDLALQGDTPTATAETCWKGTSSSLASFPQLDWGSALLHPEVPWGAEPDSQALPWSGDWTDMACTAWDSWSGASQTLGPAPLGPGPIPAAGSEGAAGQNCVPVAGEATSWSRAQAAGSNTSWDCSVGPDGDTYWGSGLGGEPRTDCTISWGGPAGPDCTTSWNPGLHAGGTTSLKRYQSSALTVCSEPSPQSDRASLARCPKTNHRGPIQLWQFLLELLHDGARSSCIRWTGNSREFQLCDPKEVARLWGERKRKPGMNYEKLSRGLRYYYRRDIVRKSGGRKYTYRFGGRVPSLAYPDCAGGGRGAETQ
Conditions: protein: recombinant; tags: N-terminal GST; dsDNA, one strand shown. In a few lines:
as §1

The target of a further assay is T11, ELF3 (Homo sapiens, UniProt P78545 1-371).
T11 sequence: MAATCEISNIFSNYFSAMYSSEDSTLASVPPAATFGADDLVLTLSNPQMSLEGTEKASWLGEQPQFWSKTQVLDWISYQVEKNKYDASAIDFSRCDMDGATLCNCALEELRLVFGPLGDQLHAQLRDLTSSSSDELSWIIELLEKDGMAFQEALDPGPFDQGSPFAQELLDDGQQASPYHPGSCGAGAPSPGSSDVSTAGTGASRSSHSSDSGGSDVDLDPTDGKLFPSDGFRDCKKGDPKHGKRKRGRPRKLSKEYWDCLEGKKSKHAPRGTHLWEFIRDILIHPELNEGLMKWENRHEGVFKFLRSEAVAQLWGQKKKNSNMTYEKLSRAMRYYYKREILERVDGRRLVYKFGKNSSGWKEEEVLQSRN
Conditions: protein: recombinant; tags: N-terminal GST; dsDNA, one strand shown. In a few lines:
as §1

For the next assay, the target named is ETV1 (Homo sapiens, UniProt P50549 1-477). The following applies: protein: recombinant; tags: N-terminal GST; dsDNA, one strand shown. In a few lines:
as §1

Chain of ETV5 (P41161 whole entry): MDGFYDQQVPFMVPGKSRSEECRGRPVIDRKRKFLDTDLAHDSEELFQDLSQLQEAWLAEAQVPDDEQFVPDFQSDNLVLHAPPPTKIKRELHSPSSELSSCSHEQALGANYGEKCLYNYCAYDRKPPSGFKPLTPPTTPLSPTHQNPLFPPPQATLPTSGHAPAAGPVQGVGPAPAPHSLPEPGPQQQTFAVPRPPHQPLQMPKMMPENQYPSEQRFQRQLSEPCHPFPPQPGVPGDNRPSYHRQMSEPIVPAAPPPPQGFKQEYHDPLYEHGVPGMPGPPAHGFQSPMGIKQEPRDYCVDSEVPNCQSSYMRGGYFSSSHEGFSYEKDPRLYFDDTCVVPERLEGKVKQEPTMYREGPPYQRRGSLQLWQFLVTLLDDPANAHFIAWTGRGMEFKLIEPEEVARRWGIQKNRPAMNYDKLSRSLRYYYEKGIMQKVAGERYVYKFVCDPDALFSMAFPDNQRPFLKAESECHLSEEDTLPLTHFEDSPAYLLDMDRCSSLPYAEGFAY
Chain of ELF1 (P32519 whole entry): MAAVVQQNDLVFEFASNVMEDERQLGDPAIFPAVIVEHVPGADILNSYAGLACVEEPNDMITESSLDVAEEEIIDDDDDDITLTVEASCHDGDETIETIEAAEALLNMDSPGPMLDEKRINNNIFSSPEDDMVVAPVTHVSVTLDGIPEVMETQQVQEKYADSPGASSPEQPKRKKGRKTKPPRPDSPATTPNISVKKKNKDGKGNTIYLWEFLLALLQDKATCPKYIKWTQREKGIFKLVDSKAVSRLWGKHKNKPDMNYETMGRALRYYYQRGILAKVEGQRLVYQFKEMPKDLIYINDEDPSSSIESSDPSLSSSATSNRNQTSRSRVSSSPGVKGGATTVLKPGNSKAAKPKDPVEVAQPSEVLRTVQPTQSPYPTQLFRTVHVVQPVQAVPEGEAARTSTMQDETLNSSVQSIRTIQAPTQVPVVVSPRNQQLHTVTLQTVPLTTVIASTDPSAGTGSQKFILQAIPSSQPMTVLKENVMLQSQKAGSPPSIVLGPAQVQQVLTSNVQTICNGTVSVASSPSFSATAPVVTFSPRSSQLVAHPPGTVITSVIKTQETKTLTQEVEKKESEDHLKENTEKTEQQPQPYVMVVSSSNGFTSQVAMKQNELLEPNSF
Chain of SPIB (Q01892 whole entry): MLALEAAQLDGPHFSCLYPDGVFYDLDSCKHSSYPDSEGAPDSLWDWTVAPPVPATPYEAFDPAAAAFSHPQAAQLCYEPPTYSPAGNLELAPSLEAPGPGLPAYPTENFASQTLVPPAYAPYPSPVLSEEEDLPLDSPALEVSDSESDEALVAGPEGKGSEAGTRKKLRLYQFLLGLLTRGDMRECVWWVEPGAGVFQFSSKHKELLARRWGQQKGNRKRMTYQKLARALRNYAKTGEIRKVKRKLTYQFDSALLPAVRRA
Chain of ETV1 (P50549 whole entry): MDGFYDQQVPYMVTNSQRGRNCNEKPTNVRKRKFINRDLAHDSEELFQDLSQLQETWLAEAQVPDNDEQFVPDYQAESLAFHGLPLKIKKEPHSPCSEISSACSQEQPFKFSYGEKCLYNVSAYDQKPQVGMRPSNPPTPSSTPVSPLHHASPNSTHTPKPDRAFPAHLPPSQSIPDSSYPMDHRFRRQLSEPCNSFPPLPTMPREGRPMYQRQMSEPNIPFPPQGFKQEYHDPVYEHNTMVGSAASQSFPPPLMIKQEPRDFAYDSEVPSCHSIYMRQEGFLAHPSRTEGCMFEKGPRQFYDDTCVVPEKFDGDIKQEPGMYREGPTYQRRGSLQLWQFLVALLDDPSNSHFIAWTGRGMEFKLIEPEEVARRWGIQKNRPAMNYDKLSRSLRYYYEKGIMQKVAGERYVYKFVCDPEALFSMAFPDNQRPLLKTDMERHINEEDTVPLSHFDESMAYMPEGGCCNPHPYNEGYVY
Chain of HSF1 (Q00613 whole entry): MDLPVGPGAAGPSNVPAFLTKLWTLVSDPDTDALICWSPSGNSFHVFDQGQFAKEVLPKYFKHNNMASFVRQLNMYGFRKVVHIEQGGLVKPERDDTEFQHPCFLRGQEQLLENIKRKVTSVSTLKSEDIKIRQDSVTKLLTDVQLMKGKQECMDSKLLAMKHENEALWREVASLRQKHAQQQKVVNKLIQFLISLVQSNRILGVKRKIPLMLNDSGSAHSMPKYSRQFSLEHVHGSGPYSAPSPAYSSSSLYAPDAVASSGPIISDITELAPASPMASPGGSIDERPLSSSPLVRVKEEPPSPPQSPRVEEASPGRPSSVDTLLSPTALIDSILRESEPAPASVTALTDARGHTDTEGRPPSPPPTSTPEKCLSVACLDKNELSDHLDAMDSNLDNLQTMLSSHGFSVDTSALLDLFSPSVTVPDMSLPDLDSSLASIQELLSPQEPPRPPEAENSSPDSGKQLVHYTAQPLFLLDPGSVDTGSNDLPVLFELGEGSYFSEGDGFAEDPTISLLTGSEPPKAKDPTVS
Chain of ELF4 (Q99607 whole entry): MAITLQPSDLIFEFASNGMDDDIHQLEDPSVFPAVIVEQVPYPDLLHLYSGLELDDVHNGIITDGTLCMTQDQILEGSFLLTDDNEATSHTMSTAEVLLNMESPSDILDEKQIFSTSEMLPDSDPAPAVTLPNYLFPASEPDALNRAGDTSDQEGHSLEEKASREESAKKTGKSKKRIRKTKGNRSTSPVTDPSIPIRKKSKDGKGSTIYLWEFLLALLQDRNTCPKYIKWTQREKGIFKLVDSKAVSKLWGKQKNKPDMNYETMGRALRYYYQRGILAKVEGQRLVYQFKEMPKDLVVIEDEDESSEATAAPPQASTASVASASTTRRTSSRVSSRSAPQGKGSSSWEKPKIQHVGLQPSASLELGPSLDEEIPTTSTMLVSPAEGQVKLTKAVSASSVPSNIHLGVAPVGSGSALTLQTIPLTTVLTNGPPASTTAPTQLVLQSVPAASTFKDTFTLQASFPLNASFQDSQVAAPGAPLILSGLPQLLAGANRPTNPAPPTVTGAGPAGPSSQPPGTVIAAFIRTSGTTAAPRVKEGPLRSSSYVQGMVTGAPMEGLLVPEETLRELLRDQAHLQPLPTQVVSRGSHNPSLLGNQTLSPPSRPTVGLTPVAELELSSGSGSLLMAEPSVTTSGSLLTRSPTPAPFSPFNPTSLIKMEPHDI

As for TCGCAC, the binding signal in the assay with FLI1 was 1.11 fold enrichment (6-mer frequency, TF over GST control); with ELK1, 1.1 fold enrichment (6-mer frequency, TF over GST control); with GABPA, 1.09 fold enrichment (6-mer frequency, TF over GST control); in the assay with ERG, 1.07 fold enrichment (6-mer frequency, TF over GST control); with ELF1 it was 1.13 fold enrichment (6-mer frequency, TF over GST control); with EHF, 1.06 fold enrichment (6-mer frequency, TF over GST control). For the same sequence, the binding signal with SPI1 was 1.13 fold enrichment (6-mer frequency, TF over GST control); with SPIB, 1.02 fold enrichment (6-mer frequency, TF over GST control); with ELK3, 1.02 fold enrichment (6-mer frequency, TF over GST control); with FEV, 1.12 fold enrichment (6-mer frequency, TF over GST control); with ETV5 it was 1.01 fold enrichment (6-mer frequency, TF over GST control); with HSF1, 1.03 fold enrichment (6-mer frequency, TF over GST control). Besides, the binding signal with SPIC is 1.06 fold enrichment (6-mer frequency, TF over GST control); with ELF4, 1.13 fold enrichment (6-mer frequency, TF over GST control); in the assay with ELK4, 1.08 fold enrichment (6-mer frequency, TF over GST control); with ETV2 it was 1.07 fold enrichment (6-mer frequency, TF over GST control); with ELF3 it was 1.18 fold enrichment (6-mer frequency, TF over GST control); with ETV1 it was 1.04 fold enrichment (6-mer frequency, TF over GST control).
